Laboratory results taken from the supplement of paper PMC10849652.
Targets with a hit are over-represented here; the source holds about 8,800 in all. About 0.5% of all pairs of compound and target were hits.

How the values were obtained:
Assay in all cases: log2 fold change, soluble protein after heating vs DMSO (PISA); higher = thermal stabilisation; K562 lysate, 10 uM; active = over 0.2 and 3.5 SD of the protein, either way, in both replicates (recomputed)
[1] = compound: CCCS(=O)(=O)Nc1ccc(F)c(C(=O)c2c[nH]c3ncc(-c4ccc(Cl)cc4)cc23)c1F [vemurafenib]
Summary of the method: (§1)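 Quantification was by TMTpro 16plex LC-MS/MS with equalised channel sums, applied to the supernatant after 21,000xg for 90 min. Samples were crude K562 extract at 1 mg/mL protein in PBS pH 7.4 with 1 mM MgCl2, treated with 10 μM compound for 30 min, heated for 3 min across 48°C-58°C, pooled and brought to 0.5% NP-40 at 4°C. Values are log-two fold changes in thermal stability relative to solvent controls, from duplicates.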

[2] = compound: CCCS(=O)(=O)Nc1ccc(F)c(C(=O)c2c[nH]c3ncc(Cl)cc23)c1F
Summary of the method: as §1

[3] = compound: CCN(CCCOc1ccc2c(Nc3cc(CC(=O)Nc4cccc(F)c4)[nH]n3)ncnc2c1)CCOP(=O)(O)O [barasertib]
Summary of the method: as §1

[4] = compound: CC[C@@H]1C(=O)N(C)c2cnc(Nc3ccc(C(=O)NC4CCN(C)CC4)cc3OC)nc2N1C1CCCC1
Summary of the method: as §1

[5] = compound: CC[C@@H]1C(=O)N(C)c2cnc(Nc3ccc(C(=O)N[C@H]4CC[C@H](N5CCN(CC6CC6)CC5)CC4)cc3OC)nc2N1C(C)C [volasertib]
Summary of the method: as §1

[6] = compound: CCn1c(C(=O)N(C2CC2)C2CC2)cc2c3c(ncn3C)c(Nc3cc(C)n(C)n3)nc21
Summary of the method: as §1

[7] = compound: CCn1cc(-c2ccnc3[nH]c(-c4cccc(CN(C)C)c4)cc23)c(-c2ccc(NC(=O)N(C)C)cc2)n1
Summary of the method: as §1

[8] = compound: CN1CCC(CNc2ccc3ncc(-c4cccc(OC(F)(F)F)c4)n3n2)CC1
Summary of the method: as §1

[9] = compound: CN1CCN(CCOc2cc(OC3CCOCC3)c3c(Nc4c(Cl)ccc5c4OCO5)ncnc3c2)CC1 [saracatinib]
Summary of the method: as §1

[10] = compound: CN1CCN(c2nc(C3=C(c4c[nH]c5ccccc45)C(=O)NC3=O)c3ccccc3n2)CC1 [sotrastaurin]
Summary of the method: as §1

[11] = compound: CN1CC[C@H](c2c(O)cc(O)c3c(=O)cc(-c4ccccc4Cl)oc23)[C@H](O)C1 [alvocidib]
Summary of the method: as §1

[12] = compound: CN1CCc2c(c3ccccc3n2Cc2ccc(C(=O)NO)cc2)C1 [Tubastatin A]
Summary of the method: as §1

[13] = compound: CNC(=O)C1=CC=CC=C1NC2=NC(=NC=C2Cl)NC3=C(C=C(C=C3)N4CCOCC4)OC
Summary of the method: as §1

[14] = compound: CNC(=O)c1ccc(Nc2ncc(C(F)(F)F)c(NCc3nccnc3N(C)S(C)(=O)=O)n2)cc1 [defactinib]
Summary of the method: as §1

[15] = compound: CNc1nc(-c2ccc3c(N)n[nH]c3c2)cc(N2C[C@@H](C(=O)NC3CCCCC3)CC[C@H]2C)n1
Summary of the method: as §1

[16] = compound: COC(=O)N[C@@H](C)CNc1nccc(-c2cn(C(C)C)nc2-c2cc(Cl)cc(NS(C)(=O)=O)c2F)n1 [encorafenib]
Summary of the method: as §1

[17] = compound: COC(=O)[C@H](CCSC)NC(=O)C1=C(C=C(C=C1)NC[C@H](CS)N)C2=CC=CC=C2
Summary of the method: as §1

[18] = compound: COc1cc(Nc2ncc3c(n2)-c2ccc(Cl)cc2C(c2c(F)cccc2OC)=NC3)ccc1C(=O)O [alisertib]
Summary of the method: as §1

[19] = compound: COc1cc2nc(-c3cc(F)ccc3O)nc(N[C@@H]3CNC[C@H]3C(C)(C)O)c2cc1OC
Summary of the method: as §1

[20] = compound: COc1cc2ncnc(Nc3ccc(F)c(Cl)c3)c2cc1OCCCN1CCOCC1 [gefitinib]
Summary of the method: as §1

Measured: log2 fold change

HDAC2 (UniProt Q92769)
inactive: [1] -0.025 | [2] 0.035 | [3] 0.009 | [4] -0.012 | [5] -0.009 | [6] 0.002 | [7] -0.052 | [8] 0.055 | [9] 0.02 | [10] -0.024 | [11] -0.01 | [12] -0.012 | [13] -0.007 | [14] 0.006 | [15] 0.003 | [16] -0.006 | [17] 0.007 | [18] 0.002 | [19] 0 | [20] 0.013

IFNGR1 (UniProt P15260)
inactive: [1] 0.182 | [2] -0.07 | [3] -0.051 | [4] 0.234 | [5] 0.08 | [6] -0.153 | [8] 0.331 | [9] 0.032 | [10] -0.018 | [11] -0.348 | [12] 0.157 | [13] -0.022 | [14] -0.164 | [15] 0.272 | [16] -0.018 | [17] -0.002 | [18] 0.138 | [19] 0.106 | [20] -0.036
active: [7] -0.641

HDGFL2 isoform 2 (UniProt Q7Z4V5)
inactive: [1] 0.016 | [2] -0.003 | [3] -0.01 | [4] 0.064 | [5] 0.052 | [6] -0.066 | [8] 0.196 | [9] -0.015 | [10] 0.038 | [11] -0.155 | [12] 0.011 | [13] 0.013 | [14] -0.008 | [15] 0.016 | [16] -0.004 | [17] -0.065 | [18] -0.029 | [19] 0 | [20] 0.03
active: [7] -0.417

IMPDH1 isoform 6 (UniProt P20839)
Sequence of UniProt P20839 (P20839 whole entry, looked up): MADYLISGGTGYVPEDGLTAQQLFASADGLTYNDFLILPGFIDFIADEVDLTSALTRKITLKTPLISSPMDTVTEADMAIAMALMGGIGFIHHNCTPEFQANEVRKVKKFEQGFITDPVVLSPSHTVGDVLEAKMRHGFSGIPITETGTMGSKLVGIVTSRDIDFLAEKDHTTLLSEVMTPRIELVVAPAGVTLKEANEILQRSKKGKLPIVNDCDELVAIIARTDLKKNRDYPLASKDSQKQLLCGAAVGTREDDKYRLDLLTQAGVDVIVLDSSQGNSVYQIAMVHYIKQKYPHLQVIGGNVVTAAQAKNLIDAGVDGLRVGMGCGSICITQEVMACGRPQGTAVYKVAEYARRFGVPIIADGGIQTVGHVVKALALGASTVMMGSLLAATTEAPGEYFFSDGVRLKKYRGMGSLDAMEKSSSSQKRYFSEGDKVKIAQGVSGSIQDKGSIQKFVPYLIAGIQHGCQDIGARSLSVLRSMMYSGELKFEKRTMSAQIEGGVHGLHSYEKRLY
active: [12] -0.226 | [17] -0.478
inactive: [1] -0.006 | [2] -0.015 | [3] -0.01 | [4] 0.003 | [5] -0.002 | [6] -0.006 | [7] -0.128 | [8] 0.021 | [9] 0.003 | [10] -0.024 | [11] -0.009 | [13] 0.002 | [14] -0.002 | [15] 0.018 | [16] -0.001 | [18] 0.004 | [19] -0.002 | [20] 0.005

HMGCS1 (UniProt Q01581)
inactive: [1] 0.008 | [2] -0.009 | [3] -0.038 | [4] -0.003 | [5] -0.017 | [6] 0.014 | [7] -0.005 | [8] 0.009 | [9] 0.004 | [10] -0.014 | [11] 0.021 | [12] -0.073 | [13] 0.004 | [14] -0.011 | [15] 0.006 | [16] -0.021 | [17] 0.078 | [18] 0.012 | [19] -0.002 | [20] 0.013

GTPBP2 (UniProt Q9BX10)
Sequence of UniProt Q9BX10 (Q9BX10 whole entry, looked up): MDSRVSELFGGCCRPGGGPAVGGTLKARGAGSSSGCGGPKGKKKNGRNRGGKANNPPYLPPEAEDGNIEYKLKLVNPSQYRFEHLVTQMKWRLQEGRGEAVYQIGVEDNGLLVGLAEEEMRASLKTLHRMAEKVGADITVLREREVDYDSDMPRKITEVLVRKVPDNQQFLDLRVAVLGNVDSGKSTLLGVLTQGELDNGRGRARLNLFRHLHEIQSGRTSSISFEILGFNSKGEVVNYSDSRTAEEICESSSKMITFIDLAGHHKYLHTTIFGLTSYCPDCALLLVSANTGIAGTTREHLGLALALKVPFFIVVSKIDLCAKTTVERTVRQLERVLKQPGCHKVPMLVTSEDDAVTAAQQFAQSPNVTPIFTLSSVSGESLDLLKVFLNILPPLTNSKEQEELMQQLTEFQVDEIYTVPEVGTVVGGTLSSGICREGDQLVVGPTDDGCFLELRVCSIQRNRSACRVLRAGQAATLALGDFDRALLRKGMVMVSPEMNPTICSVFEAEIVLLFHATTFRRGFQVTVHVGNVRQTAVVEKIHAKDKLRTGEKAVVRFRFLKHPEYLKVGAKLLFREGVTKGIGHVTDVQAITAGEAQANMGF
inactive: [1] 0.005 | [2] 0.005 | [3] 0.034 | [4] -0.03 | [5] -0.104 | [6] 0.043 | [7] 0.124 | [8] -0.074 | [9] 0.047 | [10] 0.043 | [11] -0.001 | [12] -0.045 | [13] 0.039 | [14] 0.018 | [15] -0.037 | [16] 0.002 | [17] 0.079 | [18] 0.034 | [19] -0.07 | [20] 0.058

ILKAP (UniProt Q9H0C8)
inactive: [1] -0.037 | [2] -0.01 | [3] -0.04 | [4] -0.048 | [5] -0.017 | [6] 0.002 | [7] 0.016 | [8] 0 | [9] -0.013 | [10] 0.021 | [11] 0.056 | [12] -0.067 | [13] 0 | [14] 0.03 | [15] -0.028 | [16] -0.002 | [17] 0.017 | [18] 0.067 | [19] -0.006 | [20] 0.005

GON4L (UniProt Q3T8J9)
Sequence of UniProt Q3T8J9 (Q3T8J9 whole entry, looked up): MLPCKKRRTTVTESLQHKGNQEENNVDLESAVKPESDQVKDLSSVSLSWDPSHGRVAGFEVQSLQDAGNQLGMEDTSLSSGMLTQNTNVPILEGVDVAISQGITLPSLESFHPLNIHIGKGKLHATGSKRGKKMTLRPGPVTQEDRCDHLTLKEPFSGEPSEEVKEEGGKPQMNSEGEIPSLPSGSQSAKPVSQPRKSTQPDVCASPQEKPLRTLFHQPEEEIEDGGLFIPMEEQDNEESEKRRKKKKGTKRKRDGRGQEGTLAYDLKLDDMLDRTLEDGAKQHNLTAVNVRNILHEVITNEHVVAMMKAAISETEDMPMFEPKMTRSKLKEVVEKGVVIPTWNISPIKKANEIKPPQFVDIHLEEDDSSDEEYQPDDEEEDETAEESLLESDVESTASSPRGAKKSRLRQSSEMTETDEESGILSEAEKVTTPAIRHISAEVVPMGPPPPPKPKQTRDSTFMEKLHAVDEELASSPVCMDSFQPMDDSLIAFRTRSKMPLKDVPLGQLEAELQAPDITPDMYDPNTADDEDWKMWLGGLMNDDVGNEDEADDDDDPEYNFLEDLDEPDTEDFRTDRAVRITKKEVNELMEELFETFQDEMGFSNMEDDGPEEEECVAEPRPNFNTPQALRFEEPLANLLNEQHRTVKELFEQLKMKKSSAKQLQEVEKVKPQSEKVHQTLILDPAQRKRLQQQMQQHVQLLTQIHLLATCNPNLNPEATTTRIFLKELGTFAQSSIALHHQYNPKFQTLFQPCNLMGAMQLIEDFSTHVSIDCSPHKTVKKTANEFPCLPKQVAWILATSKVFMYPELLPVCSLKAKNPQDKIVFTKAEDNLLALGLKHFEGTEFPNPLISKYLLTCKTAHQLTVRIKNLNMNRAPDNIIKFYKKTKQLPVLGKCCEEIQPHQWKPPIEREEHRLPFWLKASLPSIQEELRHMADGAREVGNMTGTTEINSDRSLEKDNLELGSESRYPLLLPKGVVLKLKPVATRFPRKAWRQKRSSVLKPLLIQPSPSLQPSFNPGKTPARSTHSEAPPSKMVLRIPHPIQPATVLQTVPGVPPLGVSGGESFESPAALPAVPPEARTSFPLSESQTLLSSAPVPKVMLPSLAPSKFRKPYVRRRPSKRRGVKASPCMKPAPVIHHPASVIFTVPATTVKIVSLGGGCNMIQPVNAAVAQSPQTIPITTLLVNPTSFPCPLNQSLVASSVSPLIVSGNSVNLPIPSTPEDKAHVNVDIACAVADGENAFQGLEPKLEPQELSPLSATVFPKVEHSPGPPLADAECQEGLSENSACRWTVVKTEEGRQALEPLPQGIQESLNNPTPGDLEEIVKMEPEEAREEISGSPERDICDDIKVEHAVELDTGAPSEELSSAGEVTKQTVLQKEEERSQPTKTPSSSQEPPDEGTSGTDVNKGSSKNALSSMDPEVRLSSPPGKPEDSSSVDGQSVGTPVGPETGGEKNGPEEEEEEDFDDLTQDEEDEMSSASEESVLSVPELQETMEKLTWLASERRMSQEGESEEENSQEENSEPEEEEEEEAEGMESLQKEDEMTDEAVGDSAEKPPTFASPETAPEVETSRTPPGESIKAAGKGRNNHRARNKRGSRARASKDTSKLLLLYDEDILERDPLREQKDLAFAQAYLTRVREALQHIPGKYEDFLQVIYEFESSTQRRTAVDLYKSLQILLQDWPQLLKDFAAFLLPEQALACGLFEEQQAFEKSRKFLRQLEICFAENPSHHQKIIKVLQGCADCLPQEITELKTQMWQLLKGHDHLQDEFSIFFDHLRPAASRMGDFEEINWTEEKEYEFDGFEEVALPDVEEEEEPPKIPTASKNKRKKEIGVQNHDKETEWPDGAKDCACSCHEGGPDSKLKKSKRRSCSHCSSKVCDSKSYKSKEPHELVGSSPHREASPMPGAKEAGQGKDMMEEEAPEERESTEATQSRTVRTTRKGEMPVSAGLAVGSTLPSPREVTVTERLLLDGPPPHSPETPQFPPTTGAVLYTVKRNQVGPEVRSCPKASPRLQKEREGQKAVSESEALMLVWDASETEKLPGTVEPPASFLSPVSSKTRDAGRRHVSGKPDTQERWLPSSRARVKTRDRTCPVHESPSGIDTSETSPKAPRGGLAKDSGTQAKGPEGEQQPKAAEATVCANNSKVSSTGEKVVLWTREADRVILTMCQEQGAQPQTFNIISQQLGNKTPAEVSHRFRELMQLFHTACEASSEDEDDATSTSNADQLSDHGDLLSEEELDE
inactive: [1] 0 | [2] 0.054 | [3] 0.097 | [4] -0.064 | [5] -0.018 | [6] 0.02 | [7] -0.104 | [8] -0.027 | [9] -0.019 | [10] 0.016 | [11] 0.019 | [12] -0.114 | [13] 0.028 | [14] -0.001 | [15] 0.007 | [16] 0.092 | [17] 0.107 | [18] -0.015 | [19] -0.027 | [20] -0.074

ISY1 isoform 1 (UniProt Q9ULR0)
Sequence of UniProt Q9ULR0 (Q9ULR0 whole entry, looked up): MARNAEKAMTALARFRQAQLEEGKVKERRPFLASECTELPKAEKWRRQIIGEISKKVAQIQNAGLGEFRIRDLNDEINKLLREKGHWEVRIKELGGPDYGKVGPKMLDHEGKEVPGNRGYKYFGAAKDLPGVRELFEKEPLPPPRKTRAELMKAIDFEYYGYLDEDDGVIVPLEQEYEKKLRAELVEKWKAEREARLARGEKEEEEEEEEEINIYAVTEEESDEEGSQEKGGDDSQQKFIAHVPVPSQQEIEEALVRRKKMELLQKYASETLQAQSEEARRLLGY
active: [15] 0.366
inactive: [1] -0.186 | [2] 0.034 | [3] 0.018 | [4] 0.066 | [5] -0.025 | [6] -0.012 | [7] -0.101 | [8] 0.02 | [9] 0.026 | [10] 0.032 | [11] -0.05 | [12] -0.03 | [13] 0.013 | [14] 0.082 | [16] -0.03 | [17] -0.149 | [18] -0.012 | [19] 0.016 | [20] 0.075

GRK6 isoform 2 (UniProt P43250)
Sequence of UniProt P43250 (P43250 whole entry, looked up): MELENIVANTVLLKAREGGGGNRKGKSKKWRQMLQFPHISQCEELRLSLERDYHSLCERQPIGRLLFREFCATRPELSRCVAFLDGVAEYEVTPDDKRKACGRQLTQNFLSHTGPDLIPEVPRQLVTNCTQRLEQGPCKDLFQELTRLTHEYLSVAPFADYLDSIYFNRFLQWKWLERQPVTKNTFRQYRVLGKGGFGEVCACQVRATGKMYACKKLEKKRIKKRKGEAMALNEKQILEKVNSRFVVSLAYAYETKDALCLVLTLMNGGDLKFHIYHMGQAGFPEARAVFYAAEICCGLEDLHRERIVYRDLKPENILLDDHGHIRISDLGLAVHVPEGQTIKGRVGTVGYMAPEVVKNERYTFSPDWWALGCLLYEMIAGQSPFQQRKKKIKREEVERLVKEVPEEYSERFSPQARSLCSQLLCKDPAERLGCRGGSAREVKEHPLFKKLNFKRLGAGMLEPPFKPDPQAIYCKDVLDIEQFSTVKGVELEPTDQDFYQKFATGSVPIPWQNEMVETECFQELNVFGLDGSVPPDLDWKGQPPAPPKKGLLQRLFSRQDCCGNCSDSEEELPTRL
inactive: [1] 0.102 | [2] 0.046 | [3] 0.042 | [4] 0.11 | [5] 0.006 | [6] -0.032 | [7] -0.136 | [9] -0.056 | [10] -0.001 | [11] -0.05 | [12] 0.074 | [13] 0.007 | [14] 0.034 | [15] 0.148 | [16] -0.082 | [17] 0.043 | [18] -0.04 | [19] -0.015 | [20] 0.064
active: [8] 0.614

HDAC1 (UniProt Q13547)
Sequence of UniProt Q13547 (Q13547 whole entry, looked up): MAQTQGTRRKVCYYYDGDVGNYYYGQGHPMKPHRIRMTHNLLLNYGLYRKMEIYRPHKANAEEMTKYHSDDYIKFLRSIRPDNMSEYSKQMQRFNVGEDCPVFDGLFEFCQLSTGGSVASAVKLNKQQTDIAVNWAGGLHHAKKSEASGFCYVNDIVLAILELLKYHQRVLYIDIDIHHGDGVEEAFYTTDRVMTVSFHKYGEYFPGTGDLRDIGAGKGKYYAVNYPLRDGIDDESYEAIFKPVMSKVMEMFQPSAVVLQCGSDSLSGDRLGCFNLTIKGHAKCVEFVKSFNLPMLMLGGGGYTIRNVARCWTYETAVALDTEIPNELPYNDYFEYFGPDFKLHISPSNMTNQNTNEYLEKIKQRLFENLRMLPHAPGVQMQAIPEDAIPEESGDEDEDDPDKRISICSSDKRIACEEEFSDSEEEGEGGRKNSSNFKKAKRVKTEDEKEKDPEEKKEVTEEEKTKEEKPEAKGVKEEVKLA
inactive: [1] 0.01 | [2] 0.022 | [3] -0.001 | [4] -0.004 | [5] -0.019 | [6] 0.03 | [7] -0.036 | [8] -0.001 | [9] 0.014 | [10] -0.011 | [11] 0.003 | [12] -0.027 | [13] -0.015 | [14] 0.014 | [15] -0.012 | [16] 0.006 | [17] 0.04 | [18] 0.017 | [19] -0.031 | [20] 0.004

KCT2 (UniProt Q8NC54)
Sequence of UniProt Q8NC54 (Q8NC54 whole entry, looked up): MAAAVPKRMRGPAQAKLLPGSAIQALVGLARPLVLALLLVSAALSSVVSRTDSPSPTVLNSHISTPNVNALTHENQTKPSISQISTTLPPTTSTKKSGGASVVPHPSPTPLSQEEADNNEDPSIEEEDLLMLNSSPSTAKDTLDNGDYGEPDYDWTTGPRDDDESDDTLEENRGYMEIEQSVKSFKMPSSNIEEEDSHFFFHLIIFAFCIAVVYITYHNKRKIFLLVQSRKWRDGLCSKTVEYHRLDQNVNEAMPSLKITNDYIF
active: [7] -0.374
inactive: [1] 0.046 | [2] 0.023 | [3] 0.127 | [4] 0.054 | [5] -0.001 | [6] -0.038 | [8] 0.153 | [9] 0.089 | [10] 0.038 | [11] -0.137 | [12] 0.029 | [13] -0.001 | [14] -0.012 | [15] 0.013 | [16] 0.031 | [17] -0.035 | [18] 0.077 | [19] 0 | [20] -0.037

GSE1 (UniProt Q14687)
inactive: [1] -0.018 | [2] 0.035 | [3] 0.011 | [4] -0.015 | [5] -0.026 | [6] 0.007 | [7] -0.074 | [8] -0.009 | [9] 0.031 | [10] 0.049 | [11] -0.032 | [12] -0.155 | [13] 0.014 | [14] -0.006 | [15] -0.001 | [16] 0.017 | [17] 0.05 | [18] -0.017 | [19] 0.027 | [20] 0.013
